We go through eight compounds from PubChem BioAssay (NCATS).

Test [1] deals with Cytochrome P450 3A4 (Homo sapiens) (UniProt P08684). Briefly: qHTS Assay for Activators of Cytochrome P450 3A4 (AID 885). Note: nearly all actives have a fitted effect of over 65% in size. An outline of the steps: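 Luminescent readout of luciferin formed from 25 uM Luciferin-PPXE (KM level) by 20 nM CYP3A4 in 200 mM KPO4, with 60 min NADPH-driven reaction at room temperature after 10 min compound exposure. Ketoconazole (57 uM) defined 100% inhibition.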
On the technique in general: In qHTS, concentration-response curves come from the screen itself.

For test [2], the system named is Zika virus NS2B-NS3 protease. Briefly: Primary screen GU AMC qHTS for Zika virus inhibitors (AID 1347154).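 Note: 0% = no-inhibitor control and -100% = no-enzyme control; nearly all actives have a fitted effect of over 70% in size.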 A digest of the protocol: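 Unlinked Zika NS2B hydrophilic domain/NS3 protease domain noncovalent complex (25 nM final) in 10 mM Tris-HCl pH 8.0, 0.01% Tween 20, with AMC peptide substrate. Fluorescence (ex 340, em 450 nm) change over 15 min, room temperature; percent inhibition fitted to 4-parameter Hill equation.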

A short description of test [3]: Primary qHTS for small molecule stabilizers of the endoplasmic reticulum resident proteome: Secreted ER Calcium Modulated Protein (SERCaMP) assay (AID 1508630). Note: % is set by controls: 0 for no effect and ±100 for the full control effect. A digest of the protocol:
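The SH-SY5Y reporter protocol was run at 3 concentrations up to 38.3 uM (primary) or 11 concentrations (follow-up): 16 h compound, 100 nM thapsigargin for 4 h, then extracellular luciferase luminescence.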

The target of test [4] is Cytochrome P450 1A2 (Homo sapiens) (UniProt P05177). The test can be described thus: p450-cyp1a2 (AID 410; calls by dose curve; note: potency is the fitted concentration of half-maximal effect). An outline of the steps: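 20nM CYP1A2, 100uM Luciferin-ME (=Km), 100mM KPO4; cpd 10 min RT; +NADPH regen, 60 min RT; stop/detect 20 min; luminescence. Normalized to furafylline 57 uM = full inhibition.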
Test [5] has as its target Glucocorticoid receptor (Homo sapiens) (UniProt P04150). Briefly: GR-GFP Redistribution (AID 450;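 active = compounds whose dose series gives a full or clear partial fitted curve of increased nuclear translocation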; note: potency is the fitted concentration of half-maximal effect). As to conditions: U2OS GR-GFP nuclear translocation, laser cytometry, 2 h.
The target is the same in test [6]. Briefly: GR-EFC Redistribution (AID 451; calls by dose curve; note: potency is the fitted concentration of half-maximal effect). As to conditions: CHO-K1 GR-EFC translocation, beta-gal luminescence, 2 h. An outline of the steps: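 CHO-K1 cells stably expressing nuclear-localized β-gal enzyme acceptor and GR fused C-terminally to the enzyme donor fragment; ligand-driven nuclear translocation restores β-gal by complementation. Compounds titrated up to 46 uM final, 2 h at 37 °C; luminescence read.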

Test [7] has as its target Mitogen-activated protein kinase 10 (Mus musculus) (UniProt Q61831). Briefly: JNK3 AlphaScreen Assay (AID 530; active = well fitted curve in either direction with a large enough effect, not every such curve was filed as active;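 note: kinase came from lysate of stimulated human HepG2 cells; signal reports phosphorylation of biotinylated GST-cJun 1-79 at Ser73 with 10 µM ATP; % is set by controls: 0 for no effect and ±100 for the full control effect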). A digest of the protocol: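 Biotinylated GST-cJun(1-79) served as substrate for JNK3 in HepG2 lysates stimulated with IL-1beta and TNF-alpha. ATP was 10 uM final, pH 7.6. Ser73 phosphorylation was quantified by AlphaScreen (680 nm excitation).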
The target in test [8] is Cytochrome P450 2C9 (Homo sapiens) (UniProt P11712). The test can be described thus: qHTS Assay for Inhibitors and Substrates of Cytochrome P450 2C9 (AID 883). Note: % is set by controls: 0 for no effect and ±100 for the full control effect; nearly all actives have a fitted effect of over 60% in size. A digest of the protocol:
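A luminogenic readout tracked human CYP2C9 (10nM) converting deoxyluciferin (100uM, at KM) in 25mM KPO4 during 60 min at 37C with regenerated NADPH. Values normalized to 57uM sulphaphenazole as complete inhibition.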

For test [9], the target named is Cytochrome P450 2D6 (Homo sapiens) (UniProt P10635). Briefly: qHTS Assay for Inhibitors and Substrates of Cytochrome P450 2D6 (AID 891). Note: nearly all actives have a fitted effect of over 60% in size. Note: potency is the fitted concentration of half-maximal effect. A digest of the protocol: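 Luminescent read-out of luciferin formed by 5 nM human CYP2D6 demethylating 30 uM Luciferin-ME EGE (Km level) over 60 min at room temperature after NADPH regeneration addition. Data normalized to full inhibition by 1.43 uM quinidine.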

In test [10] the target is Cytochrome P450 2C19 (Homo sapiens) (UniProt P33261). The test can be described thus: qHTS Assay for Inhibitors and Substrates of Cytochrome P450 2C19 (AID 899). Note: nearly all actives have a fitted effect of over 60% in size. Note: potency is the fitted concentration of half-maximal effect. A digest of the protocol:
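NADPH-dependent conversion of Luciferin-H EGE (10uM, at KM) by 5nM enzyme in 50mM KPO4, 60 min at 37C following 10 min compound preincubation. Stopped with luciferin detection buffer; luminescence read after 20 min.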

Test [11] is described as follows: qHTS Assay for Lipid Storage Modulators (AID 1519; calls by dose curve). As to conditions: Drosophila S3 cells, BODIPY lipid droplet/cell ratio, laser cytometry, cells loaded with oleic acid. An outline of the steps:
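Cells seeded at 5,000 per well were treated with compounds over a concentration series and loaded with oleic acid (400 uM, as added). Lipid droplet fluorescence (488 nm excitation, 500-530 nm channel) was read by laser-scanning cytometry and normalized to 20 uM Triacsin C.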

Test [12] addresses Ubiquitin carboxyl-terminal hydrolase 1 (Homo sapiens) (UniProt O94782). Briefly: Inhibitors of USP1/UAF1: Pilot qHTS (AID 504865).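 Note: rhodamine fluorescence freed from ubiquitin-rhodamine substrate followed over time; top concentration of the series differs between compounds; % is set by controls: 0 for no effect and ±100 for the full control effect; nearly all actives have a fitted effect of over 35% in size.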 An outline of the steps: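 Deubiquitinase activity followed as kinetic rhodamine fluorescence release from 150 nM Ub-Rho. 1 nM USP1/UAF1 with compound, after 15 min room-temperature preincubation, in HEPES pH 7.8 buffer containing TCEP, EDTA, BSA and Tween-20.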

Test [13] deals with DNA dC->dU-editing enzyme APOBEC-3G (Homo sapiens) (UniProt Q9HC16). Briefly: qHTS for inhibitors of Vif-A3G interactions: Validation (AID 588379). Note: 0% is about no effect. A digest of the protocol: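 Yellow fluorescence (Ex 488, Em 500-530) of Vif-coexpressing HeLa A3G-eYFP cells, scanned by Acumen cytometer, reports blocked A3G degradation. Cells plated at 700/well overnight at 37 deg C before compound addition, then a further overnight compound incubation at 37 deg C.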

Test [14] concerns the target 3',5'-cyclic-AMP phosphodiesterase 4B (Homo sapiens) (UniProt Q07343). The test can be described thus: qHTS Assay for Inhibitors of PDE-IV (AID 607; active = well fitted activation curve with a large enough effect in the main read-out, with a control signal flat, not every such curve was filed as active; note: % of control where 0% means no effect). An outline of the steps:
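Cell-based read-out of cAMP via a modified cyclic nucleotide-gated channel and membrane potential dye (535/590 nm) in HEK293 cells expressing PDE4 endogenously. Compounds tested up to 22.9 uM final; 100 uM RO 20-1724 reference.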

Test [15] has as its target Cytochrome P450 3A4 (Homo sapiens) (UniProt P08684). The test can be described thus: qHTS Assay for Inhibitors and Substrates of Cytochrome P450 3A4 (AID 884). Note: nearly all actives have a fitted effect of over 50% in size. Note: potency is the fitted concentration of half-maximal effect. An outline of the steps:
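Luminescent readout of luciferin produced by CYP3A4 (20 nM) dealkylation of Luciferin-PPXE, 25 uM (its KM). NADPH-driven reaction ran 60 min at RT after 10 min compound preincubation; data scaled to 57 uM ketoconazole as 100% inhibition.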

The nature of test [16]: AP1 Signaling Pathway (AID 357; active = well fitted curve in either direction with a large enough effect, not every such curve was filed as active;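 note: ME-180 reporter cells stimulated with EGF at its EC50 level; % is set by controls: 0 for no effect and ±100 for the full control effect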). As to conditions: ME-180 AP-1-bla reporter, EGF-induced, beta-lactamase ratio, 5 h. An outline of the steps:
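AP-1-bla ME-180 cells, Opti-MEM + 0.5% dialyzed FBS, plated overnight 37 °C. Cpd titration + EC50 EGF, 5 h 37 °C. CCF4 2.5 h RT; ex 405, em 460/530 ratio → %activity, AC50.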

Test [17] in a line: NFAT Signaling Pathway (AID 444; active = well fitted curve in either direction with a large enough effect, not every such curve was filed as active;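 note: carbachol stimulus at about its EC50 of 1 µM final; % is set by controls: 0 for no effect and ±100 for the full control effect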). As to conditions: Jurkat NFAT-bla M1, carbachol, beta-lactamase ratio, 5 h. A digest of the protocol:
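Jurkat cells carrying an NFAT-driven β-lactamase reporter and co-transfected muscarinic M1 receptor were treated with compound plus carbachol (1 uM final, an EC50 level) for 5 h at 37 °C. CCF4 loading followed for 1 h at RT; 460/530 nm ratio gave %activity.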

The nature of test [18]: Stat Signaling Pathway (AID 446; active = well fitted curve in either direction with a large enough effect, not every such curve was filed as active). As to conditions: ME-180 (cervical carcinoma) SIE beta-lactamase reporter, IL-6 stimulated, 5 h. A digest of the protocol:
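FRET read-out (405 nm excitation, 460/530 nm emission) of a beta-lactamase reporter under a STAT-inducible element in ME-180 cervical carcinoma cells. Cells with compound receive 40 pM IL-6 for 5 h. Values are normalised to AC90 stimulation and AC90 JAK-inhibitor controls.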

Test [19] has as its target Guanine nucleotide-binding protein G(i) subunit alpha-1 (Homo sapiens) (UniProt P63096). The test can be described thus: qHTS Assay for Inhibitors of RGS12 GoLoco Motif Activity (Green Fluorophore) (AID 879).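 Note: 0% = labeled peptide with Gαi1 and full inhibition = labeled peptide alone without protein; negative values mean loss of peptide binding seen as reduced polarization.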 A digest of the protocol:
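A drop in FITC polarization marked displacement of the FITC-tagged RGS12 GoLoco peptide (10 nM) from Gαi1 (50 nM). Compounds were incubated 10 min at room temperature in Tris pH 7.5 buffer containing 150 mM NaCl, 0.1 mM GDP and 0.05% NP40; unlabeled peptide titration served as control.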

The target in test [20] is Pyruvate kinase (Leishmania mexicana) (UniProt Q27686). The test can be described thus: qHTS Validation Assay for Inhibitors of Leishmania Mexicana Pyruvate Kinase (AID 945).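 Note: 0% = DMSO only neutral control wells.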 A digest of the protocol:
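Mutant LmPYK (E451W), 0.2 nM, plus 0.5 mM PEP and 0.1 mM ADP in 50 mM imidazole pH 7.2 containing 0.01% Tween 20 and 0.05% BSA. Incubated 1 h at room temperature; luminescence via PKLight, normalized to DMSO.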

The mark [21] stands for this setting: measured here: cell count channel max response.
[22] abbreviates: measured here: lipid channel max response.

Several values for one entry are separate records, joined by “and”; a condition that tells them apart may be missing. Identical values can stand only once. Inconclusive results are not listed. Activity calls are given as the source filed them. Unless noted, calls come from the whole dose curve; as a rule, active = well fitted curve in the direction sought with a large enough effect; inconclusive = small, poorly fitted or top-dose-only effect, or another doubt; inactive = no such curve, though single readings can be large; an effect the other way counts as inactive or inconclusive.

Sequence of Cytochrome P450 2C19 (Homo sapiens) (P33261 whole entry, looked up): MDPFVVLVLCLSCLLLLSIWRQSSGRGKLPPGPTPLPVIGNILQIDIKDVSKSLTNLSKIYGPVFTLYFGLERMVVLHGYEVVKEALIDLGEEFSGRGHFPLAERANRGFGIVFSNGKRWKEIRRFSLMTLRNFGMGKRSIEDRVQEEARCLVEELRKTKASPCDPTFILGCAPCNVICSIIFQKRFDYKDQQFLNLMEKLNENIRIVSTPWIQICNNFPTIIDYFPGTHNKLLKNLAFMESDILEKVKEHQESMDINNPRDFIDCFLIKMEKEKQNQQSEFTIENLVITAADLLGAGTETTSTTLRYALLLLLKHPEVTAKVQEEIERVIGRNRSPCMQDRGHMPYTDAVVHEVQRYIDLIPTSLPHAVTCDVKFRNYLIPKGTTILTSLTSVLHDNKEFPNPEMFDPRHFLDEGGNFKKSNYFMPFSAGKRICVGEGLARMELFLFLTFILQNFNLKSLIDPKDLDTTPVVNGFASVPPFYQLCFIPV
Sequence of Glucocorticoid receptor (Homo sapiens) (P04150 whole entry, looked up, the tested form may be a part): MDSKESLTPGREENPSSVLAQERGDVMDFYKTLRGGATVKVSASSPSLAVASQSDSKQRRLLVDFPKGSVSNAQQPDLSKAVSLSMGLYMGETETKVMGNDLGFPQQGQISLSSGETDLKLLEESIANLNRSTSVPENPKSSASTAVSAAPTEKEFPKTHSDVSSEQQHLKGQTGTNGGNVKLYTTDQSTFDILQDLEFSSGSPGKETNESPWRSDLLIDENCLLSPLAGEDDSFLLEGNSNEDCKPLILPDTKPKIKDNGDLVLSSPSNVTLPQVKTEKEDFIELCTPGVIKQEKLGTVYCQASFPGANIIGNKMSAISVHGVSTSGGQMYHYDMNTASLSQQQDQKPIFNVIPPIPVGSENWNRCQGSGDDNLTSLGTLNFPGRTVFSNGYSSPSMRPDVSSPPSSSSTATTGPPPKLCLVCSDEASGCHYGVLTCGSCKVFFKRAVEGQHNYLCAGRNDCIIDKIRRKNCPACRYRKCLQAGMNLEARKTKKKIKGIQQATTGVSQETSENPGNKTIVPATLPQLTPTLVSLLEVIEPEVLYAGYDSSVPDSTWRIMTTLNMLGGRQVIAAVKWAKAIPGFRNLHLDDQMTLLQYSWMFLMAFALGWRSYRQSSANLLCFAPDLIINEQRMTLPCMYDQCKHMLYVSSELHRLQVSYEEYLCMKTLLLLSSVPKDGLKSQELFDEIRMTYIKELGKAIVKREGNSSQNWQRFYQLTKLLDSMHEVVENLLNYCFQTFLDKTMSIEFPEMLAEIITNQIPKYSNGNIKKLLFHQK
Sequence of 3',5'-cyclic-AMP phosphodiesterase 4B (Homo sapiens) (Q07343 whole entry, looked up): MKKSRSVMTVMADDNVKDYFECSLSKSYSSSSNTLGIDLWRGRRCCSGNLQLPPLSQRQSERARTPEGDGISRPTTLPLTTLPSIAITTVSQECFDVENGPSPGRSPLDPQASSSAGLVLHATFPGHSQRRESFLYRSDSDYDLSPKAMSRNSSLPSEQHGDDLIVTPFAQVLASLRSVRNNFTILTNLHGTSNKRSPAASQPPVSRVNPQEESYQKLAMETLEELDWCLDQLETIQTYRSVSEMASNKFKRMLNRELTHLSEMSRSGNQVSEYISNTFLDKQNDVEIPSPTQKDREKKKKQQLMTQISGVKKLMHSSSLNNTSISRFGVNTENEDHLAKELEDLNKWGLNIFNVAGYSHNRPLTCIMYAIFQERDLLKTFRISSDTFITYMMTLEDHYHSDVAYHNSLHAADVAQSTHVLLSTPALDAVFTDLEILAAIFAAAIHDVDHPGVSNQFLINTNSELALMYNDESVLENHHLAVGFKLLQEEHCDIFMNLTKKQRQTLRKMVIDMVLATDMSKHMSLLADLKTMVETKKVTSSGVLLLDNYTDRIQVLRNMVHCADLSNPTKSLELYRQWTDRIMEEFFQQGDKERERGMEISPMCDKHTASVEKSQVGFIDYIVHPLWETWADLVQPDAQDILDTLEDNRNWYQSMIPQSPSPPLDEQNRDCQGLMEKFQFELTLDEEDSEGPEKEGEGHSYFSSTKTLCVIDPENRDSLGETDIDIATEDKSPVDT
Sequence of DNA dC->dU-editing enzyme APOBEC-3G (Homo sapiens) (Q9HC16 whole entry, looked up): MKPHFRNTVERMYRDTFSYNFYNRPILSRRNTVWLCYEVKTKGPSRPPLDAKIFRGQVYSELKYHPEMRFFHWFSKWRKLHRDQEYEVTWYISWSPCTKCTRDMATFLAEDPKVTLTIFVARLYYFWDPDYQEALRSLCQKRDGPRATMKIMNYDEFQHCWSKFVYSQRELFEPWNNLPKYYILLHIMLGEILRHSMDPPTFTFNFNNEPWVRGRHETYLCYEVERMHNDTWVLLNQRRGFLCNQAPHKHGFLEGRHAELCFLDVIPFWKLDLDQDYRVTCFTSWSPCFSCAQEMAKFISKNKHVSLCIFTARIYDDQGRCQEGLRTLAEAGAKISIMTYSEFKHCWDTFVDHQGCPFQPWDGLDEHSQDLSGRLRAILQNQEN
Sequence of Cytochrome P450 2D6 (Homo sapiens) (P10635 whole entry, looked up): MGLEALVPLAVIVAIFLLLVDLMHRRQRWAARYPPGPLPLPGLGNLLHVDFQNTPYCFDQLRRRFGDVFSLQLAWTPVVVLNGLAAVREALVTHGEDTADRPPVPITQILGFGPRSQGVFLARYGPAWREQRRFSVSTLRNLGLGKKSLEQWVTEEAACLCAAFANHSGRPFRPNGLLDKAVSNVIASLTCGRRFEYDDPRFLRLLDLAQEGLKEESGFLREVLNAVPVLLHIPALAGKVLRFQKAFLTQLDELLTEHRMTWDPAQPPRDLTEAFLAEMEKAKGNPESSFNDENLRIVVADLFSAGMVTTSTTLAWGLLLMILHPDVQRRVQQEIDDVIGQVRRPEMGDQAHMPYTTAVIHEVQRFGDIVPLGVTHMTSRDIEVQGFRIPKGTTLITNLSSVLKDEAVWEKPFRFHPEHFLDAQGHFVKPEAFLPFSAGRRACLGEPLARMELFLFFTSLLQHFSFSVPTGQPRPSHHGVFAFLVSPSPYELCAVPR
Sequence of Cytochrome P450 3A4 (Homo sapiens) (P08684 whole entry, looked up): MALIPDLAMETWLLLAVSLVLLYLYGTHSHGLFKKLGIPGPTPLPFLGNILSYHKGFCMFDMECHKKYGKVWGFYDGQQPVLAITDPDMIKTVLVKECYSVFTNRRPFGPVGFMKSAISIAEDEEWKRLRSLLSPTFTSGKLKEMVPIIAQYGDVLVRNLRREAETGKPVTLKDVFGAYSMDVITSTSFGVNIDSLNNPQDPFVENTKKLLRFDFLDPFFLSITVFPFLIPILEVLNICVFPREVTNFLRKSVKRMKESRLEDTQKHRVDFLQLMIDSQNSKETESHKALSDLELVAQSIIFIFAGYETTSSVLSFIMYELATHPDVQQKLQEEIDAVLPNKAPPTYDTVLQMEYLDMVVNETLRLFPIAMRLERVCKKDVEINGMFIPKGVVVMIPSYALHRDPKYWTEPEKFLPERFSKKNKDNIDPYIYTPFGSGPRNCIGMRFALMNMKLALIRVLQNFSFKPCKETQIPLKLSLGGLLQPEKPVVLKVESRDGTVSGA
Sequence of Ubiquitin carboxyl-terminal hydrolase 1 (Homo sapiens) (O94782 whole entry, looked up): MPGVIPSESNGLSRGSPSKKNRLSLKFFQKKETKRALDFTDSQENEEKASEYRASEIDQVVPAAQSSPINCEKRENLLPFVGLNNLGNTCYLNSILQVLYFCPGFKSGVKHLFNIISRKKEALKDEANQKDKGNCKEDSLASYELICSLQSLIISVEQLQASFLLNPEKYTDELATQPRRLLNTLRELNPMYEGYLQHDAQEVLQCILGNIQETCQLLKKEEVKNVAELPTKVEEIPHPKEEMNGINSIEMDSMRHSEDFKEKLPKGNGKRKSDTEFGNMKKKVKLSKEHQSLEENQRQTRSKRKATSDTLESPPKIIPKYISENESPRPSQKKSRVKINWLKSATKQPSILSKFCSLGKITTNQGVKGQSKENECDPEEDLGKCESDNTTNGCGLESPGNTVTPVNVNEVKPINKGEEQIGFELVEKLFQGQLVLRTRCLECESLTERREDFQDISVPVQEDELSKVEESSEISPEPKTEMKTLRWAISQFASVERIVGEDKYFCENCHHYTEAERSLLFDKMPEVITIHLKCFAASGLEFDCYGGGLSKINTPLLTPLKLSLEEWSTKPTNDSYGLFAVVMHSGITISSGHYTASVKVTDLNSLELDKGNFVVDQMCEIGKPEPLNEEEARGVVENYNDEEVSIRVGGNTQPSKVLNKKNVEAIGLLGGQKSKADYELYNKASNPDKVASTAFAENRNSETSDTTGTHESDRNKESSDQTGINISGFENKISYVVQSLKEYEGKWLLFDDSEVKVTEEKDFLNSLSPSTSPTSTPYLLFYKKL
Sequence of Cytochrome P450 2C9 (Homo sapiens) (P11712 whole entry, looked up): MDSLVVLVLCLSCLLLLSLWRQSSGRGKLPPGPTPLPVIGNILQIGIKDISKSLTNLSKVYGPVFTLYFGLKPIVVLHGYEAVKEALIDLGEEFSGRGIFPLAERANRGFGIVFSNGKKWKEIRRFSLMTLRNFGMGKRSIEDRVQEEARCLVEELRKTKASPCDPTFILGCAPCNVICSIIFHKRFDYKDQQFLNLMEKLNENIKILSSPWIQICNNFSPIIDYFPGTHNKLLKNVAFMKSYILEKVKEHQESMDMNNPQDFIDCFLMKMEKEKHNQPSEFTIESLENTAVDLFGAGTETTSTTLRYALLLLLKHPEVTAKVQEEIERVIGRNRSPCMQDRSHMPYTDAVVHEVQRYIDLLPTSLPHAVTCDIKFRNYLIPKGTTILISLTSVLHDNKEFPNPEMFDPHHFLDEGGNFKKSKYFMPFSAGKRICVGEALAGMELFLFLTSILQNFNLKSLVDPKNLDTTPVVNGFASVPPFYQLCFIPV
Sequence of Guanine nucleotide-binding protein G(i) subunit alpha-1 (Homo sapiens) (P63096 whole entry, looked up): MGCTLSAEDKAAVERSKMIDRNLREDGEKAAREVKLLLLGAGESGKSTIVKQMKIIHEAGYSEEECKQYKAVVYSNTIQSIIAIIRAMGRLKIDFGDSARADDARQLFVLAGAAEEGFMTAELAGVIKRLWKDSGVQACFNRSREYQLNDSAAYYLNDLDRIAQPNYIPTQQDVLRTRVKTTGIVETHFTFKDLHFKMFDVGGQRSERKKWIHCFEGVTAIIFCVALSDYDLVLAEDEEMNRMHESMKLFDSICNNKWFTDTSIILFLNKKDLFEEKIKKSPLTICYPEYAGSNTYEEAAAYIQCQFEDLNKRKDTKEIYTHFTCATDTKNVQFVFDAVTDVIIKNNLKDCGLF

Take `c1ccc(N2CCN(Cc3nc4ccccc4[nH]3)CC2)nc1`: the Potency result in test [1], in [2] and in test [3] was “inactive” in each case.

For `CCCN(CCC)C[C@@H]1CCCCN1CCNC(=O)N1c2ccccc2C(=O)Nc2cccnc21`, the Potency in test [4] was 25.1 µM (active); in [5], > 46 µM (inactive); in [6] it was > 46 µM (inactive); in test [9] it was 2.51 µM (active); in test [10] it was 7.94 µM (active). Also, the Potency entry in [7], in test [8], in test [1], in [12], in test [13] and in [2] was “inactive” each time. Further, the activity change, negative = inhibition in test [11] (at 57.5 µM (top of the series)) was -0.0589% (inactive). Moreover, the results for the max response in test [11] (setting [21]) and in test [11] (setting [22]) were -8.98% and -7.53%, respectively.

Consider `N#Cc1ccccc1OC[C@H](O)CNCCNC(=O)Nc1ccccc1`, for which the Potency in test [5] and in test [6] was > 46 µM (inactive) in each case. In addition, the Potency entry in test [7], in [14], in [12], in test [13] and in test [2] was “inactive” each time. Besides, the activity change, negative = inhibition in test [11] (at 57.5 µM (top of the series)) was 0.479% (inactive). In addition, the results for the max response in [11] (setting [21]) and in [11] (setting [22]) were 6.59% and 10.2%, respectively.

With `CSc1nc(N)c2ncn([C@H]3O[C@H](COP(=O)(O)OP(=O)(O)OP(=O)(O)O)[C@@H](O)[C@@H]3O)c2n1`, the Potency in [5] and in [6] was > 46 µM (inactive) in each case. The Potency result in [7], in test [14], in [8], in test [15], in test [9] and in [10] was “inactive” each time. The Potency result in test [13] and in test [2] was “inactive” each time. Besides, in test [11] (at 57.5 µM (top of the series)), the activity change, negative = inhibition was 4.02% (inactive). For the same compound, the max response is -2.91% in test [11] (setting [21]) and 1.82% in [11] (setting [22]).

`CC(C)[N+]1(C)[C@@H]2CC[C@H]1CC(OC(=O)[C@@H](CO)c1ccccc1)C2` (stereo partly specified): the activity change, negative = inhibition in test [16] (at 17.2 µM (top of the series)) was -0.347% (inactive); in test [17] (at 17.2 µM (top of the series)), -41.7% (active); in test [11] (at 25.7 µM (top of the series)) it was 1.72% (inactive); in test [11] (at 57.5 µM (top of the series)), -6.35% (inactive). Besides, the activity, negative = inhibition in [18] (at 17.2 µM (top of the series)) was 2.01% (inactive). For the same compound, the Potency result in test [7], in test [14], in [13] and in [2] was “inactive” throughout. In addition, the max response was 2.23% and -7.97% in test [11] (setting [21]); 5.73% and -12.6% in test [11] (setting [22]).

For `CCOC(=O)C1CSC(Cc2ccc(OCc3ccc([N+](=O)[O-])cc3)cc2)N1` (stereo unspecified), the Potency in test [15] is 15.8 µM (active). For the same compound, the Potency entry in test [1], in [2] and in test [3] was “inactive” each time.

In the case of `CN(C)CCCSc1ccccc1NC(=O)/C=C\c1ccccc1`, the values for the Potency in [5], in [6] and in test [9] were > 46 µM (inactive), > 46 µM (inactive) and 0.316 µM (active), respectively. Further, the Potency result in test [7], in [8], in test [10], in test [12], in test [13] and in test [2] was “inactive” in each case. Further, the activity change, negative = inhibition in [11] (at 57.5 µM (top of the series)) was 4.73% (inactive). In addition, the max response came out at 14.3% in test [11] (setting [21]) and 23.1% in test [11] (setting [22]).

Turning to `N[C@]1(C(=O)O)CCc2cc(C(=O)O)ccc21`, the activity change, negative = inhibition in test [16] (at 38 µM (top of the series)) is 2.45% (inactive); in test [17] (at 38 µM (top of the series)) it was 3.1% (inactive); in [11] (at 57.5 µM (top of the series)), 5.84% (inactive). Moreover, the activity, negative = inhibition in test [18] (at 38 µM (top of the series)) is -13% (inactive). Besides, the Potency in test [5] and in test [6] was > 46 µM (inactive) in each case. Moreover, the Potency result in [7], in test [14], in [20], in test [13] and in test [2] was “inactive” in each case. The outcome in test [19] was inactive. Also, the max response amounted to 14.2% in [11] (setting [21]) and 23.6% in [11] (setting [22]).
